IEC-6 tox: counter-screen for KLF5 inhibitors: cytotoxicity in IEC-6 cells; 290,000 tested, 0.78% active; IEC-6 cytotoxicity, luminescence viability; inhibition, % at 5 µM;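 note: 0% = plate median of test compound wells and 100% = cytotoxic reference compound wells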
aSyn UTR inh: 5' untranslated region of α-synuclein, MLPCN primary screen; alpha-synuclein 5'UTR reporter, inhibitor activity; inhibition, % (tested at 7.5 µM); 300,000 tested, 0.82% active; in the data active = inhibition above about 60%;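 note: H4 neuroglioblastoma cells stably carrying SNCA 5'UTR luciferase fusion; 0% = DMSO wells and 100% = positive control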
APP 5UTR inh: APP translation inhibition; 190,000 tested, 0.82% active; AID 1285; SH-SY5Y APP 5'UTR-luciferase reporter, luminescence; inhibition, % at 2 µM;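 active = inhibition above a set limit, derived from the sample mean plus 3 SD, cut at about 45% in these data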
KLF5 inhibitor: kruppel-like factor 5 inhibition; DLD-1 KLF5 promoter-luciferase reporter, luminescence; AID 1700; inhibition, % at 5 µM; 290,000 tested, 0.23% active;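 active = inhibition above a per-plate limit of that plate's mean compound inhibition plus 3 SD, cut at about 60% in these data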;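 note: 0% = DMSO wells and 100% = LY294002 at 200 µM; higher means less KLF5 promoter-driven luciferase light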
BaF3 tox: counter-screen for JAK2V617F inhibitors: parental Ba/F3 viability inhibitors. CellTiter-Glo ATP luminescence. inhibition, % at 5.6 µM. 220,000 tested, 1.1% active;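 active = inhibition above a per-campaign cutoff, the mean inhibition of all tested compounds plus 3 SD, cut at about 27% in these data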;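 note: 0% = DMSO wells and 100% = JAK Inhibitor I control wells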
Ba/F3 V617F tox: reduce viability of Ba/F3 cells dependent on JAK2V617F | Ba/F3 EpoR-JAK2V617F viability, ATP luminescence | inhibition, % at 5.6 µM | 220,000 tested, 1.1% active | AID 1446;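 active = inhibition above the campaign mean plus 3 SD over all tested compounds, cut at about 24% in these data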;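 note: cytokine-independent growth of Ba/F3 cells driven by EpoR plus mutant JAK2; 0% = DMSO-treated cells and 100% = JAK inhibitor I control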
IEC-6 cytotox cf: confirmation of cytotoxic compounds in rat IEC-6 intestinal epithelial cells; 1,900 tested, 63% active; IEC-6 rat intestinal epithelial viability, luminescence; inhibition, % at 5 µM; shares compounds with IEC-6 tox;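 note: 0% = vehicle and 100% = reference cytotoxic drug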
* = called active by the depositor. The list is not random: actives were taken first. Their share in the collection is about 2.2%. Cut-off read from the data, not from the text of the source, unless noted: active = inhibition above about 22%; inactive = the rest.

For COc1ccc(S(=O)(=O)N2CCCc3ccccc32)cc1[N+](=O)[O-] the results were IEC-6 tox 59*, aSyn UTR inh 52, KLF5 inhibitor 48 and IEC-6 cytotox cf 44*.
For O=C(Nc1ccccc1F)N(Cc1ccc(F)cc1)Cc1nc2ccccc2c(=O)[nH]1 the results were IEC-6 tox -4, aSyn UTR inh 16, APP 5UTR inh -19, KLF5 inhibitor -33, BaF3 tox 3 and Ba/F3 V617F tox -1.
`COc1ccc(C2C(C(=O)Nc3cc(OC)c(OC)c(OC)c3)c3ccccc3C(=O)N2C)cc1` (configuration not stated) gave IEC-6 tox 59*, aSyn UTR inh 98*, APP 5UTR inh 69*, KLF5 inhibitor 39, BaF3 tox 61*, Ba/F3 V617F tox 41* and IEC-6 cytotox cf 60*.
Screening CC(=O)N1CCN(c2ccc(NC(=O)c3ccco3)cc2Cl)CC1 returned IEC-6 tox 4, aSyn UTR inh -49 and KLF5 inhibitor -73.
For COc1ccccc1-c1cc(C(=O)Nc2cccnc2)no1 the results were IEC-6 tox 58*, aSyn UTR inh inconclusive, APP 5UTR inh 96*, KLF5 inhibitor 38, BaF3 tox 57*, Ba/F3 V617F tox 75* and IEC-6 cytotox cf 39*.
FC(F)(F)c1cnc(Sc2nnc(-c3cccs3)n2CC2CCCO2)c(Cl)c1 (configuration not stated) was read as IEC-6 tox 25*, aSyn UTR inh 0, APP 5UTR inh 0, KLF5 inhibitor -47, BaF3 tox 0, Ba/F3 V617F tox 1 and IEC-6 cytotox cf 34*.
`CCN1CCN(c2ccc(NC(=O)c3ccc([N+](=O)[O-])o3)cc2Cl)CC1` gave IEC-6 tox 70*, aSyn UTR inh 126*, APP 5UTR inh 94*, KLF5 inhibitor 1, BaF3 tox 48*, Ba/F3 V617F tox 76* and IEC-6 cytotox cf 45*.
`O=C(Nc1ccc(Br)cc1)c1ccc2ncsc2c1` gave IEC-6 tox 1, aSyn UTR inh -128 and KLF5 inhibitor -63.
`COc1ccc(N(C)C2=NS(=O)(=O)c3ccccc32)cc1` gave IEC-6 tox 55*, aSyn UTR inh -70, KLF5 inhibitor 56, BaF3 tox 61*, Ba/F3 V617F tox 50* and IEC-6 cytotox cf 30*.
`O=C(Nc1ccc(Br)c2cccnc12)c1ccc(Cn2cc(Cl)cn2)o1` gave IEC-6 tox 2, aSyn UTR inh -35, APP 5UTR inh -17, KLF5 inhibitor 1, BaF3 tox 3 and Ba/F3 V617F tox 1.
N#C/C(=C\c1ccccn1)c1ccccn1 was read as IEC-6 tox 28*, aSyn UTR inh -51, KLF5 inhibitor -46 and IEC-6 cytotox cf 17.
For Cn1c2ccccc2c2cc([N+](=O)[O-])ccc21 the results were IEC-6 tox -1, aSyn UTR inh 24, KLF5 inhibitor -32, BaF3 tox 2 and Ba/F3 V617F tox -5.
`Cc1ccc(CS(=O)(=O)c2ncc(Cl)c(C(=O)Nc3nnc(C(C)C)s3)n2)cc1` gave IEC-6 tox 36*, aSyn UTR inh -56, KLF5 inhibitor 38 and IEC-6 cytotox cf 18.
`NSc1nc(N)c2nc(-c3ccccc3)c(-c3ccccc3)nc2n1` gave IEC-6 tox 1, aSyn UTR inh 24, APP 5UTR inh 3, KLF5 inhibitor -24, BaF3 tox 11 and Ba/F3 V617F tox 2.
For O=C(CCCCl)NC(=S)Nc1ccc(CN2CCOCC2)cc1 the results were IEC-6 tox 11, aSyn UTR inh -18, KLF5 inhibitor -18, BaF3 tox -2 and Ba/F3 V617F tox 0.
For c1ccc(CN2CCC(Nc3nc(-c4cccnc4)nc4ccccc34)CC2)cc1 the results were IEC-6 tox 24*, aSyn UTR inh -83, APP 5UTR inh 5, KLF5 inhibitor -31, BaF3 tox 9, Ba/F3 V617F tox 3 and IEC-6 cytotox cf 19.
`c1coc(CN(Cc2ccco2)c2ncnc3c2oc2ccccc23)c1` gave IEC-6 tox 0, aSyn UTR inh 21, APP 5UTR inh 9, KLF5 inhibitor 0, BaF3 tox 3 and Ba/F3 V617F tox -1.
`C/C(N)=C(/C#N)C(=O)COC(=O)c1ccc(OCC2CCCO2)cc1` (configuration not stated) gave IEC-6 tox -3, aSyn UTR inh -56 and KLF5 inhibitor -9.
COc1ccccc1C(=O)NC(=O)COc1ccc(Cl)cc1Cl was read as aSyn UTR inh 17.
Screening CN(/N=C/c1ccc(N(C)C)cc1)C1=NS(=O)(=O)c2ccccc21 returned IEC-6 tox 38*, aSyn UTR inh -97, KLF5 inhibitor -9 and IEC-6 cytotox cf 16.
